Hits are enriched below; roughly 6% of the tested compounds scored in any of these assays.
D3 ag – activates the human D3 dopamine receptor | D3R DiscoveRx beta-arrestin cells, luminescence, 90 min | max activation, % | hit rate 0.58% among 410,000; in the data active = max activation above about 30%
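Agonist-mode cell screen: cells plated at 1500/well and incubated overnight at 37 °C, then exposed to library compounds for 90 min at 37 °C. Detection reagent was added for 30–60 min at room temperature, and luminescence was read.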
D1 antagonist – blocks dopamine activation of the human D1 receptor. HEK293 TREx D1 cells, calcium flux, dopamine EC80; stronger effect = lower value. P21728. AID 504652. activity change, negative = inhibition, % at 10 µM. hit rate 3.2% among 360,000; in the data active = activity change below about -30%
Target sequence (P21728 whole entry, looked up): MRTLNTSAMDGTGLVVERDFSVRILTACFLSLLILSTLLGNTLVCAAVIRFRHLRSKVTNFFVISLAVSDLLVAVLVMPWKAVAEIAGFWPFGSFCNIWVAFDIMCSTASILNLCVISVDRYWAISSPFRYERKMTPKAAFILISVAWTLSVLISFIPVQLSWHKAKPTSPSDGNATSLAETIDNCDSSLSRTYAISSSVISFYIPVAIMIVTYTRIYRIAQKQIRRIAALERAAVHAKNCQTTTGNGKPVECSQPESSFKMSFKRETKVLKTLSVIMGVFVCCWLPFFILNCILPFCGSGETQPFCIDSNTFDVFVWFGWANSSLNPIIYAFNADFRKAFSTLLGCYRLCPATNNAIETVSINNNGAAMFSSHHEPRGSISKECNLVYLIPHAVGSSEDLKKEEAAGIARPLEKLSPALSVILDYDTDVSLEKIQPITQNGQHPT
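Tetracycline-induced HEK293 Trex D1 cells, force-coupled to calcium, dye-loaded; compounds added and read 180 s, then EC80 dopamine added and calcium flux tracked kinetically another 180 s.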
D1 agonist – human D1 receptor agonism; P21728; HEK293 T-REx D1 cells, calcium flux, agonist mode; activation, % at 2 µM; hit rate 1% among 360,000; AID 504660; in the data active = activation above about 30%
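Tetracycline-induced HEK293 TREx D1 cells, force-coupled to calcium signalling, were dye-loaded with a no-wash calcium kit. Compound was pin-added after a 10 s baseline. Fluorescence was read kinetically at 1 cycle/s for 180 s, with calcium rises flagged as agonism.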
D1 PAM – human D1 dopamine receptor positive modulation | P21728 | HEK293 TREx D1 cells, calcium flux, dopamine EC20 potentiation | potentiation, % at 10 µM | hit rate 0.036% among 360,000 | AID 504651; in the data active = potentiation above about 30%
D3 antag – antagonists of human D3 dopamine receptor | P35462 | D3R cells, DiscoveRx beta-arrestin luminescence, antagonist mode; stronger effect = lower value | max response, negative = inhibition, % | hit rate 2.5% among 360,000 | AID 652054; in the data active = max response below about -50%; inconclusive = no clear call, values can overlap the other calls
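Cells plated overnight at 1500 cells/well, then exposed to library compounds with dopamine controls for 90 minutes at 37 degrees C. DiscoveRx reagent added for 30–60 minutes at room temperature; luminescence read, quantitative HTS format.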
Large screens that a line does not name were inactive.

Cc1csc(CNc2ncnc3ccc(-c4ccc5c(ccn5C)c4)cc23)c1	none (no result: D3 ag, D3 antag)
CCCCCCCCN1C(=O)[C@H](CC(=O)NCCCC)C[C@@]2(C(=O)OC)CCCCC=C12	none (no result: D1 antagonist, D1 agonist, D1 PAM)
COc1ccc(-c2nc(CN3CCN(Cc4cccc(F)c4)CC3)c(C)o2)cc1	none
CN1CCCC(CC2Oc3ccccc3Sc3ccccc32)C1 (configuration not stated)	D1 antagonist -74, D1 agonist 49, D3 antag -84
CCN(CC)S(=O)(=O)c1ccc(F)c(C(=O)NCCC(C)C)c1	D3 ag 36
CCN(CC)CC(C)CNC(=O)c1cc(-c2ccc(Br)s2)nc2ccccc12 (configuration not stated)	none (no result: D3 antag)
Cc1noc(C)c1S(=O)(=O)Nc1cccc(CO)c1	D1 antagonist -31.4
O=C(Nc1cccc(C(F)(F)F)c1)Oc1ccc(Cl)c2cccnc12	D1 agonist 34, D3 antag -62
O=C(CCn1cccc1)N1CCc2ccccc21	D1 antagonist -31
COC(=O)c1ccc(/C=N/NC(=O)CCSc2nc3ccccc3s2)cc1	none (no result: D3 ag, D3 antag)
COc1ccc(C(c2nnnn2Cc2ccccc2)N2CCN(C/C=C/c3ccccc3)CC2)cc1 (configuration not stated)	D3 antag -96 (no result: D1 antagonist, D1 agonist, D1 PAM)
COc1cccc(CNCC(O)COc2ccc(C(=O)c3ccccc3)cc2)c1 (configuration not stated)	none
CCOc1ccc(NC(=O)c2cc3ccccc3cc2OC)cc1	none
CSc1cccc(CN2CCN(CCC(C)C)C(CCO)C2)c1 (configuration not stated)	D3 antag -50.9
Cc1ccc(CNC(=O)C(=O)NCC(c2cccs2)S(=O)(=O)c2ccccc2)cc1 (configuration not stated)	none (no result: D3 antag)
CCc1ccccc1-n1nnnc1SCC(=O)Nc1ccc(N2CCN(C)CC2)cc1	D1 antagonist -60
Cc1cc(NC(=O)c2c(-c3c(Cl)cccc3Cl)noc2C)n(C)n1	D1 antagonist -50
CC(C)(O)C#Cc1ccc(CN2CCN(CCc3ccccc3)C(CCO)C2)s1 (configuration not stated)	D1 antagonist -37
COC(=O)[C@@H]1OC(=O)[C@H]2O[C@@]23[C@@]1(C)CC[C@@H]1[C@@]2(C)C=CC(=O)OC(C)(C)[C@@H]2CC(=O)[C@]13C	D3 ag 45.7
CNc1nc(-c2ccccc2)c2sccc2n1	D3 antag -74.2 (no result: D1 antagonist, D1 agonist, D1 PAM)
Cc1c2ccccc2nc2c(F)c(NC(C)C)c(F)c(F)c12	D1 agonist 64
CC(C)(C)NC(=O)C(c1ccccn1)N(C(=O)c1ccc2c(c1)OCCO2)C1CCCC1 (configuration not stated)	D1 antagonist -39
COC(=O)c1c(-c2ccccc2)noc1C	none
CCCCn1nnnc1C(CCc1ccccc1)N1CCN(C/C=C/c2ccccc2)CC1 (configuration not stated)	D3 antag -58 (no result: D1 antagonist, D1 agonist, D1 PAM)
O=C1CN(C(=O)COc2ccc(Br)cc2F)c2ccccc2N1	D1 antagonist -34
O=C(Oc1c(CN2CCOCC2)cc(Cl)c2cccnc12)c1ccccc1Cl	D3 antag -65.1
O=C(Nc1ccc(F)cc1)NC1CCCCCCC1	D1 antagonist -35
O=c1[nH]c(SCc2nc3c(cnn3-c3ccccc3)c(=O)[nH]2)nc2ccccc12	none
COc1ccc(/C=N/NC(=O)c2cccc(OC(F)(F)C(F)F)c2)c(OC)c1OC	none
COc1ccc(Cn2c(=O)c3c(nc(NCCO)n3C)n(C)c2=O)cc1	D1 antagonist -33
COc1ccc(CS(=O)(=O)/C(Cl)=C(/Cl)C(=O)Nc2ccc(OC)nc2)cc1	D3 antag -51
CCOC(=O)Cn1c(C(=O)OCC)cc2sccc21	D1 antagonist -30
CSC1=N/C(=C\c2ccccc2)C(=O)N1C	none (no result: D1 antagonist, D1 agonist, D1 PAM)
O=C(CN1C(=O)COc2ccc(S(=O)(=O)Nc3ccccc3)cc21)NCc1ccccc1Cl	none (no result: D3 antag)
Nc1nc(N)c(S(=O)(=O)c2ccccc2)c(Nc2ccccc2)n1	none (no result: D3 antag)
O=C(NCCCCCCNC(=O)c1ccccc1O)c1ccccc1O	D1 antagonist -42
O=C(NC1CCCCC1)N1CCN(CCc2ccccc2)CC1	D3 antag -61
Cc1ccc(CNC(=O)C2CCN(S(=O)(=O)c3cc(-c4noc(C)n4)ccc3C)CC2)cc1	none (no result: D3 antag)
CCOC(=O)/C(C#N)=C\c1cn(C)c2ccccc12	D1 antagonist -31.9
COc1ccc(C(CNC(=O)c2ccc(C)c(S(=O)(=O)Nc3ccccc3OC)c2)N2CCCC2)cc1 (configuration not stated)	D1 antagonist -38, D3 antag -93
CCN1CCN(c2nc3c(C)cccn3c(=O)c2/C=C(\C#N)S(=O)(=O)c2ccccc2)CC1	none
Cc1ccc(C(=O)N2CCN(c3ccc(N4CCOCC4)nn3)CC2)cc1	D1 antagonist -32
COc1cc(C(CC(=O)Nc2cc(C)ccc2C)N2Cc3ccccc3C2=O)cc(OC)c1OC (configuration not stated)	none (no result: D3 antag)
OCCNCc1cc(Br)ccc1OCc1ccccc1	none
O=C(Nc1ccc(Cl)cn1)c1ccc2[nH]c(=O)c(=O)[nH]c2c1	D1 antagonist -30.1
C[C@@H](c1ncncc1F)C(O)(Cn1cncn1)c1ccc(F)cc1F (some centres not stated)	none (no result: D1 antagonist, D1 agonist, D1 PAM, D3 antag)
COc1ccc(-c2cc(C(=O)NCCc3ccccc3)c3c(-c4ccc(Cl)cc4)[nH]nc3n2)cc1	none (no result: D3 antag)
CC(C)c1c(C(=O)N/N=C/c2ccc(C(F)(F)F)cc2)nnn1-c1nonc1N	D1 agonist 253
CCOc1cc(CNCCO)cc(Br)c1OCc1ccccc1	none (no result: D1 antagonist)
Cc1nnc(N2C(=O)C(O)=C(C(=O)c3ccco3)C2c2ccc(C(C)C)cc2)s1 (configuration not stated)	D1 agonist 51.2
CC(Oc1ccc(Cl)cc1Cl)C(=O)Nc1cccnc1 (configuration not stated)	D3 antag -53
COc1cc2ccccc2cc1C(=O)N1CCN(c2nc3ccc(F)cc3s2)CC1	none (no result: D1 antagonist, D3 antag)
COC(=O)c1cccc(C23CC4(C2)[C@H](CN(Cc2ccc(-c5ccccc5)cc2)[C@@H]4c2ccccc2)C3c2ccc(Cl)nc2)c1 (some centres not stated)	D1 antagonist -36
COC(=O)c1c(N(S(C)(=O)=O)S(C)(=O)=O)sc2c1CCN(c1ncc(C(F)(F)F)cc1Cl)C2	none
Cc1ccc(Cn2cc(S(=O)(=O)c3cccc(Cl)c3)c(=O)c3cc(F)c(N4CCCCC4)cc32)cc1	none (no result: D3 antag)
